# An excerpt weighted towards active compounds, which were near 21% of everything screened.
# HCMV inh: inhibitors of human cytomegalovirus; HFF cells, HCMV-luciferase reporter, 72 h; active compounds read low; activity change, negative = inhibition, % at 57.5 µM; 410,000 tested, 4.5% active; in the data active means activity change below about -60%; inconclusive means no clear call, values can overlap the other calls; inactive means above about -39%; further: on the % scale 0 is the no-effect control and ±100 the full control effect
#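 Steps: HFFs plated, 16 h 37C; compounds added; HCMV-luciferase added to MOI 1 PFU/cell; 72 h 37C; OneGlo reagent, 5 min room temperature; luminescence read, normalized to controls.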
# Cycloheximide cs: counter-screen for Shiga toxin inhibitors: cycloheximide protein synthesis inhibition. cell reporter, cycloheximide protein synthesis inhibition counterscreen. max response, %. 300,000 tested, 12% active. AID 2314; in the data active means max response mostly above about 13%, no sharp cut-off; inactive means mostly below about 14%; further: read at 38.3 µM for the half of the compounds with a filed dose; 0% is about no effect
# Pf growth 96h: inhibits malaria parasite growth, 96 h; P. falciparum luciferase reporter growth, 96 h; Potency, µM (doses to about 28.7 µM), without a hit: at the top dose activity change, negative = inhibition, hits mostly inhibitors; 320,000 tested, 6.9% active; further: potency means the concentration at half of the fitted maximal effect; on the % scale 0 is the no-effect control and ±100 the full control effect
#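 Plates of compound plus infected erythrocytes (2% hematocrit, 0.05% parasitemia final) incubate 96 hours, 37 C, 5% CO2. Detection reagent added; reduced luminescence from the parasites' luciferase reporter flags inhibition.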
# Pf growth 48h: inhibits P. falciparum growth in the first generation, 48 h; P. falciparum luciferase growth in erythrocytes, 48 h; Potency, µM (highest dose often 28.7 µM), inactives show at the top dose activity change, negative = inhibition, hits mostly inhibitors; 310,000 tested, 5.9% active; AID 504832; further: potency means the concentration at half of the fitted maximal effect; on the % scale 0 is the no-effect control and ±100 the full control effect
#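 Luciferase-expressing P. falciparum in infected erythrocytes (2% hematocrit, 0.1% parasitemia final) in RPMI 1640/0.5% Albumax were exposed to compound for 48 hours at 37 C, 5% CO2; growth read as luminescence.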
# HCV inhibitor: inhibitors of hepatitis C virus infection; Huh7.5.1 HCVcc-Cre infection, luciferase reporter, 44 h; Potency, µM (doses to about 41.8 µM), for inactives: top-dose activity change, negative = inhibition, usual class: inhibitors; 340,000 tested, 3.4% active; AID 651820; further: potency means the concentration at half of the fitted maximal effect; on the % scale 0 is the no-effect control and ±100 the full control effect
#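 Reporter virus HCVcc-Cre (~0.5 moi) infects cells exposed to compound; seeding density 1,000 cells/well with 4 h settling beforehand. Luminescence, 15 sec read, taken 44 h post-infection following a 15 min RT substrate incubation.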
# Shiga toxin inh: blocks Shiga toxin action in Vero cells. inhibition, % at 38.7 µM. 290,000 tested, 9.2% active. Vero cells, Shiga toxin protein synthesis inhibition reporter; in the data active means inhibition mostly above about 28%, no sharp cut-off; inactive means mostly below about 43%; further: 0% is about no effect
# The depositor's hits bear a star; u = inconclusive; x = not tested or not shown; [ ] = dose if it differs, or a comment. Unless noted, the call rests on the fitted dose curve; in most records, active means well fitted inhibition curve with a large enough effect; inconclusive means small, poorly fitted or top-dose-only effect, or another doubt; inactive means no such curve, though single readings can be large or run the other way.
SMILES,HCMV inh,Cycloheximide cs,Pf growth 96h,Pf growth 48h,HCV inhibitor,Shiga toxin inh
CCC(=O)N1CCc2cc(Br)cc(S(=O)(=O)CCC(=O)NCc3ccc(C)cc3)c21,3,x,x,x,x,x
COc1cccc(NC(=O)C(C)n2c(=O)cc(C(F)(F)F)c3c(C)nn(C)c32)c1 (stereo not given),-12,x,x,x,x,x
CC(=O)Nc1ccc(N/C=C/C(=O)c2ccc(C)cc2)cc1,-6,27*,u,78%,3%,55*
Cn1c2ccccc2c2nnc(SCC(=O)Nc3cccc(O)c3)nc21,7,11*,u,6%,-26%,23
CC1CCN(c2nn3c(=O)c(C(=O)NCCc4ccccc4)cnc3s2)CC1,4,x,x,x,x,x
CC(Oc1ccc(Cl)cc1Cl)C(=O)NNC(=O)C(=O)N1CCCC1 (stereo not given),19,-2,14%,19%,14%,14
CC(=O)Nc1ccc(NC(=O)CCc2nc3cccnc3n2Cc2cccs2)cc1,-7,x,x,x,x,x
Cc1ccc(NC(=O)c2ccc([N+](=O)[O-])o2)cc1S(=O)(=O)N1CCOCC1,-95*,32,9.3µM*,9.3µM*,10µM*,28
COCCCNC(=O)C1CCC(CNS(=O)(=O)c2ccc(C)cc2)CC1 (stereo not given),x,5,77%[5.75 µM],10µM*,x,16
CN1CCC(OC(=O)Cc2ccccc2)CC1,1,-2,-1%,15%,7%,-14
Cc1csc(NC(=O)CSC2=NS(=O)(=O)c3ccccc3N2)n1,12,x,19%,18%,-20%,x
O=[N+]([O-])c1ccc(NN=Cc2cccc(O)c2)nc1,40,x,x,x,u,x
NC(=O)[C@H]1CC2(CC(c3cccc(NC(=O)COc4ccc(Cl)cc4)c3)=NO2)CN1C(=O)Cc1ccc([N+](=O)[O-])cc1 (stereo not given in full),-78*,-1,12µM*,8.3µM*,1.6µM*,-4
Cc1ccc(CNC(=O)NC2CCCCC2)cc1,19,16*,-19%,x,11%,55*
CC(C)c1ccc(-n2c(-c3ccccc3)c[n+]3c2CCc2ccccc2-3)cc1,-98*,-1,0.83µM*,1µM*,u,-4
Cc1ccc2oc(=O)c3cc(C(=O)NCc4ccco4)sc3c2c1,-5,-1,9.3µM*,x,5%,-9
CCOc1ccc(NS(=O)(=O)c2cnc(Cl)c(Cl)c2)cc1,-33,-4,-2%,2%,-6%,-8
CCn1c(SCC(=O)N2CCCC2)nc2ccccc21,-31,1,29%,22%,2%,4
O=C(Cc1ccc(F)cc1)NCc1ccc2c(c1)CCN2C(=O)c1ccc(F)cc1,23,x,x,x,x,x
CN(C)C(CNc1ncnc2sccc12)c1cccs1 (stereo not given),3,12,u,0%,11%,17
Nc1c(C(=O)NCc2ccco2)nnn1CC(=O)Nc1ccc2c(c1)OCO2,-16,-4,u,12µM*,8%,-11
CCCn1cc(S(=O)(=O)c2ccc(F)cc2)c(=O)c2cc(OCC)ccc21,-67*,-2,u,u,-24%,-6
CCC(C)C(=O)Nc1cccc(SC)c1 (stereo not given),x,16*,21%,36%,x,56
CCc1ccc(CNC(=O)c2cc(=O)[nH]c3ccc(S(=O)(=O)N4CCCCC4)cc23)cc1,0,x,x,x,x,x
CCOc1ccc(/C=N/NC(=O)CC(=O)Nc2ccc(Cl)c(Cl)c2)cc1,-16,-2,u,0%,9%,-3
SMILES,HCMV inh,Cycloheximide cs,Pf growth 96h,Pf growth 48h,HCV inhibitor,Shiga toxin inh
COc1ccc(CCC(=O)NC2CCC(C)CC2)cc1 (stereo not given),6,-5,27%,22%,10%,-5
CC(C)(C)c1csc(NC(=O)c2ccncc2)n1,u,14,36%,-5%,u,19
O=C(CCCOc1ccccc1)Nc1ccccc1C(F)(F)F,-21,15,u,-9%,-7%,-7
Cc1cc(C)n(CCC(=O)N2c3ccccc3CC2C)n1 (stereo not given),-23,-4,u,-12%,8%,-8
Cc1ccccc1NC(=S)N(CCc1c(C)[nH]c2ccc(F)cc12)Cc1cccnc1,-2,-3,u,u,u,-3
COc1ccc(N/C=C\C(=O)c2ccc(Br)cc2)cc1OC,-5,28*,1.9µM*,71%,11%,27
O=[N+]([O-])c1ccccc1S(=O)(=O)c1ccccc1[N+](=O)[O-],8,-3,28%,-3%,5%,-2
COc1cccc(/C=N/NC(=O)c2ccc(-c3ccccc3)cc2)c1O,-98*,4,7.4µM*,x,u,2
NC(=O)C1=C[C@H](c2ccc(Br)cc2)C[C@H](OCc2ccc(CO)cc2)O1,67,25*,20%,1%,-9%,56*
O=C(Nc1ccc(Br)cc1)Nc1cnccn1,-22,22*,15%,18%,-5%,53*
Cc1cccc(C(=O)Nc2cccc3cccnc23)c1,120,45*,180%,97%,-5%,70*
COc1ccc([C@@H]2[C@@H]3C(=O)N(C(C)(C)C)C(=O)[C@@H]3[C@]3(CC(C)C)C(=O)N(c4cccc(F)c4)C(=O)N23)cc1,74,x,u,u,8%,x
Cc1nn(Cc2ccc(Cl)c(Cl)c2)c(C)c1NC(=O)c1noc2c1CCCCC2,-37,-2,6.6µM*,34%,-11%,-8
O=C(NN1CCOCC1)c1cc(-c2cccs2)nc2ccccc12,33,-3,0%,6%,19%,-4
COCCCN1C(=O)c2ccc(C(=O)Nc3ccc(OC)cc3)cc2C1=O,20,15*,u,x,17%,38
COC(=O)[C@@]12C[C@@H](CC(=O)NCc3cccs3)C(=O)N(Cc3cccc4ccccc34)C1=CCC(C)(C)C2,-3,x,x,x,x,x
Cn1cc(Cl)c(/C(N)=N/OC(=O)c2ccccc2C(F)(F)F)n1,42,50*,58%,117%,10%,91*
CCCCN1CCCC[C@H]1C(=O)Nc1c(C)cccc1C,x,4,14%,-4%,x,-5
c1ccc(-c2oc3ncnc(NCCCn4ccnc4)c3c2-c2ccccc2)cc1,x,0,22%,13µM*,11µM*,-14
Cc1ccc(NC(=O)CN(C)S(=O)(=O)c2cccc3cccnc23)cc1C,-1,-1,13µM*,15%,u,15
Cc1nnc(NC(=O)c2sc3nc(-c4cccs4)cc(C(F)(F)F)c3c2N)s1,-3,41*,117%,125%,u,57*
CC(NCC(O)COCCC12CC3CC(CC(C3)C1)C2)c1ccccc1 (stereo not given),-98*,-6,30%,5.2µM*,7.9µM*,-17
O=C(NC(=S)Nc1ccc(Br)cc1)C1CCCCC1,78,9,-5%,u,5%,-10

# Screens (PubChem BioAssay)
